Measured values as given in PubChem BioAssay (NCI).
This is part of a sample that, as a whole, favours compounds with a hit. Of some 83,000 tested, about 20% had one in any assay.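 How to read the values: 0–100, growth inhibition (40 = 60% inhibited); 0, no net growth; -100 to 0, cell death (-40 = 40% of starting cells died; -100 = all dead).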 Unmarked numbers belong to inactive results. Active and inactive are the calls of the source. The calls were made as follows: active = growth percent below 10; inactive = the rest.

System: MDA-MB-468 breast
Assay: NCI-60 one-dose screen, 48 h (100 = growth as untreated, 0 = no growth, -100 = all killed)
Details: 10 µM unless noted

Point of comparison: `O=C(NC1CC1)c1cc2n(n1)CC(c1ccccc1)N2` (centres undefined), growth 98.5%. Against it:
- CCCC1CCC(=C2C(=O)CCC2=O)O1 (centres undefined) — lower, 88.7%
- Cc1nc(N)sc1-c1ccnc(Nc2ccc(N3CCOCC3)cc2)n1 — lower, 34.1%

In the case of `CN(C)CCCC1(c2ccc(F)cc2)OCc2cc(-c3cc4ccccc4s3)ccc21` (centres undefined), the growth is reported as -8.95% (active).
